{"source": "paper PMC6925144", "about": "“A prospective compound screening contest identified broader inhibitors for Sirtuin 1” (Scientific Reports, 2019)"}
{"molecular_target": "NAD-dependent deacetylase Sirtuin 1 (human, UniProt Q96EB6)", "sequence (Q96EB6 2-747 limits assumed)": "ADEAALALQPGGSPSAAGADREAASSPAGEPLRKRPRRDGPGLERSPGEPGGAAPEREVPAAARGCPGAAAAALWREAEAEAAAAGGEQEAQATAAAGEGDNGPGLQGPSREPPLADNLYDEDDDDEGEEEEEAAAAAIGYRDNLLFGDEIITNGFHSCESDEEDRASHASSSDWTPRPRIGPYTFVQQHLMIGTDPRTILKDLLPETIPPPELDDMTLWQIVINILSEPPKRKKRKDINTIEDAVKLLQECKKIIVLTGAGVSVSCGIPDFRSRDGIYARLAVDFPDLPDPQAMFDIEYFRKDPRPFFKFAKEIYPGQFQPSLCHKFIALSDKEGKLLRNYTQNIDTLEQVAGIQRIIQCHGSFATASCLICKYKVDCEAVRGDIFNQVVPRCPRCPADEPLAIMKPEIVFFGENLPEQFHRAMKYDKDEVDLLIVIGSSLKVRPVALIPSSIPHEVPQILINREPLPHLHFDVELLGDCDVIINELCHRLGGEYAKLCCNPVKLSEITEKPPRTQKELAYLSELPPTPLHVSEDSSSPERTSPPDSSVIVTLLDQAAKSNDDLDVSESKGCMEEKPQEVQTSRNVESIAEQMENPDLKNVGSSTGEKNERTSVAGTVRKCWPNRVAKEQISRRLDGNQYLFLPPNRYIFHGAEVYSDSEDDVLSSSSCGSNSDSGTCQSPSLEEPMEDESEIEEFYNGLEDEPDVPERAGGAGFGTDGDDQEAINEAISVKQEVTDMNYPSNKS", "experiment": "primary screen, percent inhibition; higher = more effect of the substance", "design": "mean of n = 4", "conditions": "10 µM", "experimental": "Note that the inhibitory assay was conducted with NAD+.", "units": {"TSA(without NAD+) / Inhibitory assay (Promega kit) / Mean (%)": "%", "TSA(with NAD+) / Inhibitory assay (Promega kit) / Mean (%)": "%"}}
{"smiles": "O=C(Nc1cccc(S(=O)(=O)N2CCOCC2)c1)c1cn(-c2ccccc2)nc1-c1ccc(Cl)cc1", "TSA(without NAD+) / Inhibitory assay (Promega kit) / Mean (%)": 13.8}
{"smiles": "O=C1/C(=C\\c2cc(Br)cc(Br)c2O)CC/C1=C\\c1cc(Br)cc(Br)c1O", "TSA(without NAD+) / Inhibitory assay (Promega kit) / Mean (%)": 44.3}
{"smiles": "CCn1c2ccccc2c2cc(NC(=O)C(C)OC(=O)c3cccc(S(=O)(=O)Nc4ccc(Cl)cc4)c3)ccc21", "note": "(stereo not shown)", "TSA(without NAD+) / Inhibitory assay (Promega kit) / Mean (%)": 23.9}
{"smiles": "CC(=C/c1ccccc1)/C=N/NC(=O)c1cc(-c2ccc(C)cc2)n[nH]1", "TSA(without NAD+) / Inhibitory assay (Promega kit) / Mean (%)": 0.0522}
{"smiles": "COc1ccc(NC(=O)c2ccc(NC(=O)COC(=O)C34CC5CC(CC(Br)(C5)C3)C4)cc2)cc1", "TSA(without NAD+) / Inhibitory assay (Promega kit) / Mean (%)": 17.2}
{"smiles": "Cc1ccc(C(=O)Nc2ccc(NC(=O)NCC3CCCO3)cc2)cn1", "note": "(stereo not shown)", "TSA(without NAD+) / Inhibitory assay (Promega kit) / Mean (%)": -1.1}
{"smiles": "Cc1ccc(N(C)S(=O)(=O)c2cccc(C(=O)Nc3ccc(C(N)=O)cc3)c2)cc1", "TSA(without NAD+) / Inhibitory assay (Promega kit) / Mean (%)": 0.783}
{"smiles": "NC(=O)C1CCN(c2nc(-c3cccnc3)nc3sc4c(c23)CCCC4)CC1", "TSA(with NAD+) / Inhibitory assay (Promega kit) / Mean (%)": 39.7}
{"smiles": "O=C1/C(=C/NNC(=O)C23CC4CC(CC(C4)C2)C3)c2ccccc2C(=O)N1Cc1ccccc1", "TSA(without NAD+) / Inhibitory assay (Promega kit) / Mean (%)": -173}
{"smiles": "Cc1ccc(N(C)S(=O)(=O)c2cccc(C(=O)Nc3ccc(Br)c(C)c3)c2)cc1", "TSA(with NAD+) / Inhibitory assay (Promega kit) / Mean (%)": 27}
{"smiles": "Cc1nc(N2CCC(C(N)=O)CC2)c2c3c(sc2n1)CCCCC3", "TSA(without NAD+) / Inhibitory assay (Promega kit) / Mean (%)": 14.5}
{"smiles": "NC(=O)C1CCN(c2nc(CSc3ccccc3)nc3sc4c(c23)CCCC4)CC1", "TSA(without NAD+) / Inhibitory assay (Promega kit) / Mean (%)": 12.9}
{"smiles": "CCCCCCCCNC(=O)/C(C#N)=C/c1c[nH]c2ccccc12", "TSA(without NAD+) / Inhibitory assay (Promega kit) / Mean (%)": 9.56}
{"smiles": "N#CC(C(=O)c1ccc(NS(=O)(=O)c2ccccc2)cc1)c1nc(-c2ccccn2)cs1", "note": "(stereo not shown)", "TSA(without NAD+) / Inhibitory assay (Promega kit) / Mean (%)": -150}
{"smiles": "COc1ccc(N(C)S(=O)(=O)c2cccc(C(=O)Nc3ccc4ccccc4c3)c2)cc1", "TSA(without NAD+) / Inhibitory assay (Promega kit) / Mean (%)": -4.02}
{"smiles": "COc1ccc(N(C)S(=O)(=O)c2cccc(C(=O)Nc3ccc(Br)c(C(F)(F)F)c3)c2)cc1", "TSA(without NAD+) / Inhibitory assay (Promega kit) / Mean (%)": 5.07}
{"smiles": "Cc1ccc([N+](=O)[O-])cc1S(=O)(=O)Nc1ccc(C(=O)OC(C)C(=O)NC23CC4CC(CC(C4)C2)C3)cc1", "note": "(stereo not shown)", "TSA(without NAD+) / Inhibitory assay (Promega kit) / Mean (%)": -3.81}
{"smiles": "COc1ccc(NC(=O)CSc2nnc(Nc3ccc(SC(F)F)cc3)s2)cc1OC", "TSA(without NAD+) / Inhibitory assay (Promega kit) / Mean (%)": 16.2}
{"smiles": "O=C(NC(=S)Nc1ccc(-c2nc3ccccc3[nH]2)cc1)C12CC3CC(CC(C3)C1)C2", "TSA(without NAD+) / Inhibitory assay (Promega kit) / Mean (%)": 22.7}
{"smiles": "O=C(CCc1c[nH]c2ccccc12)Nc1nnc(-c2ccccc2)o1", "TSA(without NAD+) / Inhibitory assay (Promega kit) / Mean (%)": 10.8}
{"smiles": "O=C(NN/C=C1/C(=O)N(c2cccc(C(F)(F)F)c2)C(=O)c2ccccc21)c1cccc(S(=O)(=O)Nc2ccccc2Cl)c1", "TSA(without NAD+) / Inhibitory assay (Promega kit) / Mean (%)": -38.6}
{"smiles": "Cc1sc2nc(CSc3ccccc3)nc(N3CCC(C(N)=O)CC3)c2c1C", "TSA(without NAD+) / Inhibitory assay (Promega kit) / Mean (%)": -36.8}
{"smiles": "COc1ccc2cc(/C=C/C(=O)Nc3ccc(C(N)=O)cc3)ccc2c1", "TSA(with NAD+) / Inhibitory assay (Promega kit) / Mean (%)": 19.8}
{"smiles": "Cc1nc(-c2ccc(CCNC(=O)c3ccc(NC(=O)c4cccs4)cc3)s2)cs1", "TSA(without NAD+) / Inhibitory assay (Promega kit) / Mean (%)": 27}
{"smiles": "Cc1cccc(NS(=O)(=O)c2cccc(C(=O)OCC(=O)NC(=O)NC34CC5CC(CC(C5)C3)C4)c2)c1", "TSA(with NAD+) / Inhibitory assay (Promega kit) / Mean (%)": 31}
{"smiles": "O=C1NC(=S)NC(=O)C1=Cc1cn(-c2ccccc2)nc1-c1cc2ccccc2o1", "TSA(with NAD+) / Inhibitory assay (Promega kit) / Mean (%)": 57.2}
{"smiles": "NC(=O)C1CCN(c2nc(-c3cccs3)nc3sc4c(c23)CCCC4)CC1", "TSA(without NAD+) / Inhibitory assay (Promega kit) / Mean (%)": 0.0174}
{"smiles": "NC1=Nc2nc3ccccc3n2C(c2ccc(-c3ccc(C(=O)O)cc3)o2)N1", "note": "(stereo not shown)", "TSA(without NAD+) / Inhibitory assay (Promega kit) / Mean (%)": 17.6}
{"smiles": "O=C1/C(=C/c2cnn(-c3ccccc3)c2)Oc2cc(O)ccc21", "TSA(without NAD+) / Inhibitory assay (Promega kit) / Mean (%)": 9.45}
{"smiles": "O=C(COc1ccccc1C(=O)Nc1ccc(S(=O)(=O)Nc2nccs2)cc1)Nc1cccc(C(F)(F)F)c1", "TSA(without NAD+) / Inhibitory assay (Promega kit) / Mean (%)": 10.1}
{"smiles": "Cc1nc(N2CCC(C(N)=O)CC2)c2c3c(sc2n1)CCCC3", "TSA(without NAD+) / Inhibitory assay (Promega kit) / Mean (%)": 11.5}
{"smiles": "O=C(CSc1nnnn1-c1ccc(O)cc1)N1N=C(c2ccc3ccccc3c2)CC1c1ccccc1", "note": "(stereo not shown)", "TSA(without NAD+) / Inhibitory assay (Promega kit) / Mean (%)": 28.5}
{"smiles": "NC(=O)c1cccc(NC(=O)c2cc3c(s2)-c2ccccc2CC3)c1", "TSA(without NAD+) / Inhibitory assay (Promega kit) / Mean (%)": 4.33}
{"smiles": "COC(=O)c1cc(-c2csc(NC(=O)c3cccc(NC(=O)c4cnoc4C)c3)n2)c[nH]1", "TSA(without NAD+) / Inhibitory assay (Promega kit) / Mean (%)": 30.1}
{"smiles": "Cc1ccc(C(C)(C)C)cc1S(=O)(=O)Nc1cccc(C(=O)NNC(=O)c2cccc(S(=O)(=O)Nc3cccc(C(F)(F)F)c3)c2)c1", "TSA(without NAD+) / Inhibitory assay (Promega kit) / Mean (%)": -8.09}
{"smiles": "c1ccc(-c2[nH]c3c(ccc4ccccc43)c2-c2ccccc2)cc1", "TSA(without NAD+) / Inhibitory assay (Promega kit) / Mean (%)": -0.157}
{"smiles": "Cc1ccc(N(C)S(=O)(=O)c2cccc(C(=O)Nc3ccc4c(c3)C(=O)N(C)C4=O)c2)cc1", "TSA(with NAD+) / Inhibitory assay (Promega kit) / Mean (%)": 25}
{"smiles": "COc1ccc(N(C)S(=O)(=O)c2cccc(C(=O)Nc3ccc(Br)cc3)c2)cc1", "TSA(with NAD+) / Inhibitory assay (Promega kit) / Mean (%)": 29.2}
{"smiles": "CN(c1ccccc1)S(=O)(=O)c1cccc(NC(=O)CCCc2c[nH]c3ccccc23)c1", "TSA(without NAD+) / Inhibitory assay (Promega kit) / Mean (%)": -10.4}
{"smiles": "NCc1nc2c(cnn2-c2ccccc2)c(=O)[nH]1", "TSA(without NAD+) / Inhibitory assay (Promega kit) / Mean (%)": 62.5}
